Measurements published in PubChem BioAssay.
Activity calls are given as the source filed them.

Columns and labels:
[1] = tested on: Plasmodium falciparum Sir2 (PF13_0152, Sir2A); experiment: Plasmodium falciparum Sir2A binding compounds – biochemical, small-molecule microarray, 635 nm fluorescence, primary screen (AID 1098); conditions: fluorescence 635 nm, higher = more signal;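 note: score merges spot fluorescence intensity with its signal-to-noise ratio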
[2] = probe aDKK1 binding to arrayed compounds – biochemical, biotinylated probe, 635/667 nm fluorescence, primary screen (AID 1099); conditions: small-molecule microarray, higher = more signal;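 note: score merges 667nm spot fluorescence with signal to noise across triplicate slides; reference of the scale not given here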
[3] = probe aCHRDL2 binding to arrayed compounds – biochemical, biotinylated probe, 635/667 nm fluorescence, primary screen (AID 1100); conditions: small-molecule microarray, higher = more signal
[4] = change in splice reporter luminescence, either direction, cell-based, HEK293, spliceosome inhibition project, primary screen (AID 1101); conditions: HEK293 splicing luciferase reporter, 24 h, higher = more signal, called active from +8 up or from −8 down;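 note: HEK293 cells carrying a splicing-competent luciferase reporter gene; test concentration not given here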
[5] = molecular target: Fibroblast growth factor 10 (Homo sapiens) (UniProt O15520); experiment: compounds binding fibroblast growth factor 10 – biochemical, small-molecule microarray, 635 nm fluorescence, primary screen (AID 1102); conditions: FGF10 binding, fluorescence 635 nm, higher = more signal
[6] = tested on: glycogen synthase kinase-3 (GSK3A per assay name; protocol says GSK3B); experiment: compounds binding glycogen synthase kinase-3 – biochemical, small-molecule microarray, 635 nm fluorescence, GSK3A, primary screen (AID 1103); conditions: fluorescence 635 nm, higher = more signal; note: the record names both GSK3A and GSK3B
[7] = molecular target: Epidermal growth factor receptor (Homo sapiens) (UniProt P00533); experiment: compounds binding epidermal growth factor receptor – biochemical, small-molecule microarray, 635 nm fluorescence, primary screen (AID 1104); conditions: EGFR binding, higher = more signal;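 note: score merges 667 nm emission intensity with spot signal to noise over triplicate slides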
[8] = molecular target: Follistatin-related protein 3 (Homo sapiens) (UniProt O95633); experiment: compounds binding follistatin-related protein 3 – biochemical, small-molecule microarray, 635 nm fluorescence, primary screen (AID 1105); conditions: FSTL3 binding, higher = more signal;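 note: score merges emission near 667 nm and signal to noise per printed spot across three slides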
[9] = molecular target: Dickkopf-related protein 1 (Homo sapiens) (UniProt O94907); experiment: small molecules binding DKK1 protein – biochemical, small-molecule microarray, 635 nm fluorescence scan, primary screen (AID 1106); conditions: higher = more signal;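 note: score merges emission near 667 nm with signal to noise over three replicate slides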
[10] = tested on: Inhibin beta A chain (activin A); experiment: small molecules binding activin A – biochemical, small-molecule microarray, 635 nm fluorescence scan, primary screen (AID 1107); conditions: INHBA, higher = more signal;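 note: mouse activin A protein probed at 4.33 µg/mL on printed slides; score merges bound-protein fluorescence near 667 nm with spot signal-to-noise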

Sequence of Epidermal growth factor receptor (Homo sapiens) (P00533 whole entry, looked up): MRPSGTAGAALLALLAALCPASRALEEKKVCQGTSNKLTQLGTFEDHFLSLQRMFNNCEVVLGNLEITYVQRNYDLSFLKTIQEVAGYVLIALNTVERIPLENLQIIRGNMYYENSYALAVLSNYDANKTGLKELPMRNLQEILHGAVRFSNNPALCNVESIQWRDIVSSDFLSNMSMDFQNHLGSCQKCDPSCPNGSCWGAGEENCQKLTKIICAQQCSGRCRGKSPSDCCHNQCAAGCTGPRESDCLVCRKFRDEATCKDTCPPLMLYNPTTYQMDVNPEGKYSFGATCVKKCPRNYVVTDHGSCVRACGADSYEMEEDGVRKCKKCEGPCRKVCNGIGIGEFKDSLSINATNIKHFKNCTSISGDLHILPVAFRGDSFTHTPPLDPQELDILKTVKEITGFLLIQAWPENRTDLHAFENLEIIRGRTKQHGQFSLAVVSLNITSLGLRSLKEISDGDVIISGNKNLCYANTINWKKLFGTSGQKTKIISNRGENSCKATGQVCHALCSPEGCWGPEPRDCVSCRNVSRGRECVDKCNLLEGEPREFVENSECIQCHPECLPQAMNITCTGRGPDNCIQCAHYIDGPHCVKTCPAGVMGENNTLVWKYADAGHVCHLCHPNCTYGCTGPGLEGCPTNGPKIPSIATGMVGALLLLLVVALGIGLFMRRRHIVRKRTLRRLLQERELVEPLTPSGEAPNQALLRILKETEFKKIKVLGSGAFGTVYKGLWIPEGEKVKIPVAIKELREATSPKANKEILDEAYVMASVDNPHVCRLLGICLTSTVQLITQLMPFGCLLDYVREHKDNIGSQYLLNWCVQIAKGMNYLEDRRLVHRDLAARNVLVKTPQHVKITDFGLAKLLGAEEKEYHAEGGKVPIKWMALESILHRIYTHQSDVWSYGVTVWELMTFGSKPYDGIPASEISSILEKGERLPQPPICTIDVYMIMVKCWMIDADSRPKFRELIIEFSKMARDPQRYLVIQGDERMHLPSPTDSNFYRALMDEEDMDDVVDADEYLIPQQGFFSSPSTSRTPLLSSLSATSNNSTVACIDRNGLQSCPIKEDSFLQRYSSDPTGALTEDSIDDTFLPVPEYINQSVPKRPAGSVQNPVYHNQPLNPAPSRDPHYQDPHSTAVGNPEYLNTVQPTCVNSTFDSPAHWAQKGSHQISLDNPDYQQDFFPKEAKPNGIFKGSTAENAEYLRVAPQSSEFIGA
Sequence of Dickkopf-related protein 1 (Homo sapiens) (O94907 whole entry, looked up): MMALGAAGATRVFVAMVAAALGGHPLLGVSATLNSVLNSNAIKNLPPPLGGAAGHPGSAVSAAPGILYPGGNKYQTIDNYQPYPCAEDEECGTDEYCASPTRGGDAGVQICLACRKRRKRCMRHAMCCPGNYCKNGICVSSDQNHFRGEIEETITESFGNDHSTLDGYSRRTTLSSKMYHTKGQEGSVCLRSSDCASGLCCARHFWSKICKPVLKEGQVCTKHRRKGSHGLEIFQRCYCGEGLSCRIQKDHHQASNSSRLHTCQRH
Sequence of Fibroblast growth factor 10 (Homo sapiens) (O15520 whole entry, looked up): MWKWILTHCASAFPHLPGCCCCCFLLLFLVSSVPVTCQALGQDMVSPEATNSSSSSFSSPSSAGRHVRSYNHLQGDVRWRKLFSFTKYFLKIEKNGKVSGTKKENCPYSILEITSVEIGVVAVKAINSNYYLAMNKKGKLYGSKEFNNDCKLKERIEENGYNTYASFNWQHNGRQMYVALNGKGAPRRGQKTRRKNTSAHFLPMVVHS
Sequence of Follistatin-related protein 3 (Homo sapiens) (O95633 whole entry, looked up): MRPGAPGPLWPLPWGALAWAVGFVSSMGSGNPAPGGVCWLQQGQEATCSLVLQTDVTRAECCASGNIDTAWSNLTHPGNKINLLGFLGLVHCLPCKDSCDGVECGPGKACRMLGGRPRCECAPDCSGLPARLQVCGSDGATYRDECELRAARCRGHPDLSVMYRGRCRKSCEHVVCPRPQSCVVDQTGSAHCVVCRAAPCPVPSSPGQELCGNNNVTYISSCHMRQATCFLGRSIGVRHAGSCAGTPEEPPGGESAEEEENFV

| SMILES | composite z-score [1] | composite z-score [2] | composite z-score [3] | z-score [4] | composite z-score [5] | composite z-score [6] | composite z-score [7] | composite z-score [8] | composite z-score [9] | composite z-score [10] |
| --- | --- | --- | --- | --- | --- | --- | --- | --- | --- | --- |
| C=C(C(=O)CC[C@@H](OC(=O)c1ccccc1-c1ccccc1C(=O)O)c1ccc(CO)o1)C(C)C | 1.07 | -0.258 | -0.532 | 0.88 (inactive) | 1.51 | 0.913 | -0.132 | 0.648 | 1.12 | 0.927 |
| O=C1NC(=O)C2C1C=CC(C(O)C(O)CO)N2Nc1ccccn1 (stereo not given) | 0.0854 | -0.191 | -0.104 | -0.396 (inactive) | 0.183 | 0.335 | 0.386 | 0.178 | 0.173 | 0.0473 |
| CCOC(=O)C1=CC[C@@H](c2ccccc2)N(S(=O)(=O)c2ccc(C)cc2)[C@@H]1C#N | 0.921 | 0.386 | 0.868 | 0.694 (inactive) | 0.562 | -0.199 | -0.181 | 0.364 | -0.542 | 0.767 |
| CC[C@@H](O[Si](C#C[Si](C(C)C)(C(C)C)C(C)C)(C(C)C)C(C)C)c1cn([C@H](C)c2ccccc2)nn1 | 0.43 | 0.0317 | -0.328 | 0.242 (inactive) | 0.403 | 0.136 | 0.533 | 0.658 | 0.432 | -0.142 |
| COc1ccc(C(=O)Nc2cccc(CN3C(=O)[C@]4(O[C@H](CC(=O)N(CCO)Cc5ccccc5)[C@@H]([Si](C)(C)c5ccc(OC)cc5)[C@@H]4C)c4ccccc43)c2)cc1 | 1.12 | -0.275 | 0.123 | 0.288 (inactive) | 1.11 | -0.117 | 0.666 | 0.702 | 0.649 | 0.794 |
| COc1ccc(NN2C(C(O)c3ccc(F)cc3)C=CC3C(=O)N(C4CCCCC4)C(=O)C32)cc1 (stereo not given) | 0.565 | 0.959 | 0.763 | -0.794 (inactive) | 0.995 | 0.928 | 0.801 | 1.01 | 0.129 | 1.24 |
| COC(=O)[C@@]1(Cc2ccc(F)cc2)[C@H]2c3cc(C(=O)N4CCCC4)n(Cc4ccc(C(F)(F)F)nc4)c3C[C@H]2CN1C(=O)c1ccccc1 | 0.513 | 0.16 | 1.33 | -0.375 (inactive) | 0.472 | 1.3 | 0.643 | 1.19 | -0.417 | 0.843 |
| CC(C)c1ccc(NN2C(C(O)C(C)c3ccccc3)C=CC3C(=O)N(c4ccccc4)C(=O)C32)cc1 (stereo not given) | 1.28 | 1.41 | 1.03 | 1.77 (inactive) | 1.09 | 1.28 | 0.308 | 0.838 | 0.18 | -0.804 |
| COc1ccc([Si](C)(C)[C@@H]2[C@@H](CC(=O)N3CCC[C@H]3CO)O[C@]3(C(=O)N(Cc4cccc(N5C(=O)c6cccc7cccc5c67)c4)c4ccccc43)[C@H]2C)cc1 | 1.22 | -0.164 | 0.0325 | -0.134 (inactive) | 0.415 | 0.0816 | 0.192 | 0.402 | 0.655 | 0.608 |
| O=C1C[C@@](C(=O)NCC(F)(F)F)(c2ccc([N+](=O)[O-])cc2)[C@@H](c2ccc(CO)cc2I)N1CC12CC3CC(CC(C3)C1)C2 | 1.5 | -0.113 | 0.0558 | -1.85 (inactive) | 0.343 | 0.785 | 0.237 | 0.406 | -0.0464 | 0.227 |
| C=C(COC)C(=O)CC[C@H](OC(C)=O)c1ccc(CO)o1 | 1.44 | -0.362 | -0.566 | -1.35 (inactive) | 0.757 | -0.646 | -0.0826 | 0.47 | 0.488 | 1.03 |
| C#CCN(C(=O)OC(C)(C)C)[C@H](CO)c1ccccc1 | -0.223 | -0.331 | -0.601 | 0.234 (inactive) | 0.286 | 0.419 | 0.258 | -0.0195 | 0.226 | -0.415 |
| C[C@]1(C(=O)O)c2ccccc2C(=O)N(Cc2cc(C(F)(F)F)cc(C(F)(F)F)c2)[C@H]1c1ccc(CO)cc1 | -0.822 | 0.324 | 0.55 | 0.487 (inactive) | -0.04 | -0.25 | -0.641 | 0.142 | 0.123 | 0.41 |
| C=C(CC1([C@@H](NP(=O)(c2ccccc2)c2ccccc2)[C@H]2C[C@@H]2CCCC)CC1)c1cccc(OC)c1 | -0.167 | 0.91 | 1.15 | -2.52 (inactive) | 0.158 | -0.3 | -0.28 | 0.463 | -1.14 | 1.03 |
| COC(=O)C1(CC(C)C)C=C2C(=C(C)C(=O)C2C)CN1 (stereo not given) | -0.211 | 1.34 | 1.14 | 1.68 (inactive) | 0.069 | -0.279 | -0.155 | 0.641 | -0.15 | 1.43 |
| CN1C(=O)C2C(C1=O)C1C=C(CCCO)C2C(C2CC2)N1C (stereo not given) | 0.264 | 0.0917 | 0.38 | -0.89 (inactive) | -0.158 | -0.83 | 0.0501 | -0.694 | -0.741 | 0.411 |
| COCCOC(=O)N1C(=O)[C@@]2(c3cc(C#CCNC(N)=O)ccc31)[C@H](c1ccc(O)cc1)N1[C@H](c3ccccc3)[C@H](c3ccccc3)OC(=O)[C@H]1[C@@H]2C(=O)N1CCc2cc(OC)c(OC)cc2C1 | 0.391 | 0.206 | 0.493 | -1.41 (inactive) | 1.19 | -0.447 | 0.292 | 1.2 | 0.372 | 0.899 |
| O=C(NC1CC1)[C@@H]1c2ccccc2C(=O)N(C2CCCCC2)[C@H]1c1ccc(CO)cc1 | 0.891 | 1.84 | 0.989 | -0.496 (inactive) | 0.055 | 0.286 | 0.0989 | 0.208 | 0.139 | -0.24 |
| [N-]=[N+]=NCc1ccccc1C[C@]1(C(=O)N2CCCCC2)COC(c2ccc(OCCCO)cc2)=N1 | 0.314 | 0.0279 | 0.552 | 0.0234 (inactive) | 0.786 | 1.02 | 1.1 | 0.636 | 0.221 | -0.297 |
| CC(C)C[C@@H]1NC(=O)[C@@H]2C[C@H](C(=O)NCCCCCCNC(=O)CS)[C@H](c3ccc(O)cc3)N2C1=O | 1.57 | -0.0965 | 0.254 | -1.1 (inactive) | 1.45 | 1.26 | 0.672 | 1.47 | 1.27 | -0.0334 |
| O=C1NC(=O)C2C1C=CC(C(O)C(c1ccccc1)c1ccccc1)N2Nc1ccccn1 (stereo not given) | 0.737 | 1.25 | 1.15 | 0.864 (inactive) | 0.909 | -0.145 | 0.457 | 0.503 | 0.593 | 1.32 |
| COCCCNC(=O)[C@@]1(Cc2ccccc2I)c2ccccc2C(=O)N(C2CCCCC2)[C@H]1c1ccc(CO)cc1 | 1.25 | 0.015 | 0.445 | -0.235 (inactive) | 0.973 | 0.681 | -0.0802 | 0.0553 | 0.249 | 0.123 |
| COCCOC(=O)N1C(=O)[C@@]2(c3cc(C#CC4=CCCCC4)ccc31)[C@H](c1ccc(O)cc1)N1[C@H](c3ccccc3)[C@H](c3ccccc3)OC(=O)[C@H]1[C@@H]2C(=O)N1CCc2cc(OC)c(OC)cc2C1 | 0.835 | 0.15 | 0.338 | 0.864 (inactive) | 0.415 | 0.202 | 0.0275 | 0.227 | 0.0375 | 0.545 |
| C=CC[C@]12N=C(c3ccc(OCCCO)cc3)O[C@H]1c1ccccc1N(CCC)C2=O | 1.18 | 0.43 | 0.693 | -0.391 (inactive) | 1.11 | 1.25 | 0.37 | 1.11 | 0.277 | 1.3 |
| COC(=O)[C@@]1(Cc2ccc(F)cc2)[C@H]2c3cc(C(=O)N(C)C)n(Cc4cccc5ccccc45)c3C[C@H]2CN1C(=O)c1ccccc1 | 0.796 | 0.926 | 1.04 | 0.551 (inactive) | 1.13 | 0.111 | -0.953 | -0.242 | -1.02 | 0.644 |
| COc1cc(CO)cc(I)c1O[C@H]1C=C(C(=O)NCCO)C[C@@H](N(CCN2CCOCC2)C(=O)C2CCCO2)[C@@H]1O (stereo not given in full) | 0.226 | -0.309 | -0.521 | 0.0133 (inactive) | 0.322 | 0.507 | 0.488 | 0.152 | 0.516 | 0.356 |
| CC(C)Cc1ccc(CN2CC[C@@H](NC(=O)c3ccccc3)C2)cc1 | 0.934 | -0.357 | 0.0383 | 1.03 (inactive) | -0.75 | -1.11 | -0.381 | -0.647 | -0.0332 | 0.631 |
| CC(CO)N1C(=O)[C@@H]2[C@H]3C(=O)OCC=C[C@H]3OC23C=CCN(c2ccc4ccccc4c2)C(=O)[C@@H]13 (stereo not given in full) | -0.893 | -0.0682 | 0.725 | 0.445 (inactive) | -0.916 | -1.56 | -1.64 | -1.66 | -1.83 | -1.18 |
